Rows were chosen to be rich in hits. Some 4.1% of all compounds tested hit in one or more screens of this group.
DAX1 inh-1: DAX1 (NR0B1) inhibition, primary screen; HEK293T StAR-luciferase reporter, SF-1/DAX-1 repression relief; inhibition, % at 6.8 µM; 1.1% of 370,000 active;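 active means inhibition above the mean over all tested compounds plus 3 SD, cut at about 3.6% in these data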;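 further: 0% = DAX-1 cells with DMSO and 100% = cells lacking DAX-1 with DMSO; higher inhibition means more luminescence from relief of DAX-1 repression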
DAX1 inh-2: inhibitors of human orphan nuclear receptor DAX1 (NR0B1). P51843. HEK293 Gal4-DAX1 luciferase reporter, luminescence. inhibition, % at 6.75 µM. 0.99% of 340,000 active. AID 504766;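 active means inhibition above the mean over all tested compounds plus 3 SD, cut at about 4.2% in these data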;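 further: 0% = DAX1-transfected cells with DMSO and 100% = empty-vector control cells with DMSO; inhibition shows as a rise in luminescence from relieved DAX1 repression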
Target sequence (P51843 207-470 limits assumed): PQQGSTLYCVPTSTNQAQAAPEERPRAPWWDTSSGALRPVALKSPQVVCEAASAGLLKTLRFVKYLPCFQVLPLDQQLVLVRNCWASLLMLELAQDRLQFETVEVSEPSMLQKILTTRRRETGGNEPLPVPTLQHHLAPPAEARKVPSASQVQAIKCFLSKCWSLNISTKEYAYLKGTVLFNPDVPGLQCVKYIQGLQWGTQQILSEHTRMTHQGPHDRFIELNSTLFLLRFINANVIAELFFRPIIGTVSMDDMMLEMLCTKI
hgDAF12 agonist: hgDAF-12 agonism, primary luciferase screen. AID 687014. HEK293 GAL4-hgDAF12 UAS-luciferase reporter, agonist luminescence; normalized to butyrate control. activation, % at 6.8 µM. 1.8% of 370,000 active;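 active means activation above a cutoff set at the mean of all screened compounds plus 3 SD, cut at about 10% in these data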;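 further: 0% = DMSO wells and 100% = sodium butyrate wells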
hcDAF-12 act: activates DAF-12 receptor from parasite H. contortus. HEK293 hcDAF-12 lit1-tk-luc reporter, luminescence; 0% DMSO, 100% Δ7-dafachronic acid. 1.4% of 370,000 active. activation, % at 6.8 µM. AID 652067;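 active means activation above the mean of all tested compounds plus 3 SD, cut at about 5.5% in these data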;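 further: 100% = response to 3 µM Δ7-dafachronic acid high control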
ssDAF-12 act: activators of S. stercoralis DAF-12 nuclear receptor; HEK293 ssDAF-12/GRIP1 lit1-tk-luc reporter, luminescence; % of 3 µM dafachronic acid response; activation, % at 6.8 µM; 1% of 370,000 active; AID 652126;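 active means activation above the mean over all tested compounds plus 3 SD, cut at about 0.9% in these data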;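 further: 0% = DMSO-only wells and 100% = 3 µM delta7-dafachronic acid wells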
DAX1 inh confirm: confirmation of human DAX1 (NR0B1) inhibitors. shares compounds with DAX1 inh-1. HEK293T StAR-promoter luciferase reporter, SF-1/DAX-1 repression. inhibition, % at 6.8 µM. 87% of 2,400 active. AID 652134;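 active means inhibition above the average of every tested compound plus 3 SD, cut at about 3.8% in these data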;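 further: 0% = DAX-1 cells with DMSO and 100% = no DAX-1 control cells with DMSO; active compounds raise luminescence by relieving repression of the StAR reporter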
Target sequence (P51843 whole entry, looked up): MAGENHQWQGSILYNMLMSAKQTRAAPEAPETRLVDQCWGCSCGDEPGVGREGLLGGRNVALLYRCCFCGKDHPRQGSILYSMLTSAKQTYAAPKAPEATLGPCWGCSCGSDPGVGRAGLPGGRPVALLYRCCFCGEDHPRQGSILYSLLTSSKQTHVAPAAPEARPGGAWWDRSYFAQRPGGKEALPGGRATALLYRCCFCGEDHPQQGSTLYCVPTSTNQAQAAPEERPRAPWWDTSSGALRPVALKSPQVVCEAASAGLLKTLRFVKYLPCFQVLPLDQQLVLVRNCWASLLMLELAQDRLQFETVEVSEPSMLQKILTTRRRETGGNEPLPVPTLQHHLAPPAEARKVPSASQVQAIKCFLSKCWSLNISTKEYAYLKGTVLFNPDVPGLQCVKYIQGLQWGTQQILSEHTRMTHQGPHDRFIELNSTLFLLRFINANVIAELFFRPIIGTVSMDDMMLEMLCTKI
SF1 mutant ctr: counter-screen for DAX1 inhibitors: nonselective inhibitors with SF-1 AF2 mutant; 78% of 2,400 active; shares compounds with DAX1 inh-1; inhibition, % at 6.8 µM; HEK293 StAR-luciferase, luminescence;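 active means inhibition above the mean of all tested compounds plus 3 SD, cut at about 3% in these data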;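 further: 0% = DAX-1 transfected cells with DMSO and 100% = cells without DAX-1 with DMSO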
LXR ag: LXR-beta agonism as hcDAF-12 counter-screen; activation, % at 6.8 µM; HEK293 Gal4-LXR tk-luc reporter, luminescence, 24 h; normalized: DMSO 0%, positive control 100%; AID 743027; 3,400 tested, under 10 active; shares compounds with hcDAF-12 act;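 active means mean percent activation of the reporter above a cutoff set as the average over tested compounds plus their standard deviation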
hcDAF12 conf: confirmation of H. contortus DAF-12 agonists; 61% of 3,400 active; HEK293 hcDAF-12 lit1-tk-luc reporter, luminescence; % of Δ7-dafachronic acid response; shares compounds with hcDAF-12 act; AID 743032; activation, % at 6.8 µM;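 active means mean activation across triplicate tests above the threshold derived from the earlier primary screen, cut at about 5.5% in these data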;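 further: 0% = DMSO only wells and 100% = 3 µM Δ7-dafachronic acid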
hgDAF12 conf: confirmation of H. glycines DAF-12 agonists; shares compounds with hgDAF12 agonist; HEK293 GAL4-hgDAF12 luciferase reporter, agonist mode; percent of butyrate response; activation, % at 6.8 µM; 80% of 3,300 active; AID 743050;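 active means mean activation over triplicate wells above the hit cutoff derived from the earlier primary screen, cut at about 11% in these data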;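 further: 0% = DMSO low control and 100% = 2 mM sodium butyrate high control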
LXR ag 2: activates human LXR-beta, counter-screen for DAF-12 agonists. shares compounds with hgDAF12 agonist. HEK293 Gal4-LXR luciferase reporter, 24 h. activation, % at 6.8 µM. 3,300 tested, under 10 active. AID 743051;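 active means mean activation of the triplicate above a set limit carried over from the primary screen, none filed active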
An asterisk follows results filed as active; . = no result given.

SMILES | DAX1 inh-1 | DAX1 inh-2 | hgDAF12 agonist | hcDAF-12 act | ssDAF-12 act | DAX1 inh confirm | SF1 mutant ctr | LXR ag | hcDAF12 conf | hgDAF12 conf | LXR ag 2
CN(c1ccc(NC(=O)CCc2cn(Cc3ccc(Br)cc3)c3ccccc23)cc1)c1ccccn1 | -1.1 | . | 0.4 | -0.4 | -1.2 | . | . | . | . | . | .
N#Cc1ccc(Cn2ccc3ccc(-c4ccc5ccn(C(=O)C6CC6)c5c4)cc32)cc1 | -0.2 | . | 2.1 | 0.6 | -1.7 | . | . | . | . | . | .
Cc1ccc(-c2nc3ccc(C)cn3c2CC2CCCCC2)cc1 | 7.2* | . | 20.6* | 10.0* | 2.2* | 3.8* | 3.2* | 0.6 | 9.1* | 11.3* | 0.4
Cc1ccccc1Cn1nnc(C(=O)Nc2cccc(C)c2C)c1N | -0.8 | -1.0 | -4.5 | -1.8 | -2.0 | . | . | . | . | . | .
CC(C)c1ccccc1NCC(=O)N1CCN(Cc2ccccc2)CC1 | -1.1 | -2.3 | -1.7 | -1.4 | -1.0 | . | . | . | . | . | .
COc1ccc(CNC(=O)c2ccc(C(C)C)cc2)cc1 | 6.8* | 1.6 | 17.5* | 3.6 | -0.5 | 7.6* | 5.7* | . | . | 15.4* | 0.6
CCOC(=O)c1sc(NC(=O)Nc2ccccc2Cl)cc1C | 7.8* | -0.4 | 19.9* | 14.5* | 1.1* | 13.6* | 7.5* | 1.6 | 6.1* | 24.4* | 1.4
Cc1ccc(NC(=O)COc2ccccc2[N+](=O)[O-])nc1 | 4.7* | -1.0 | 18.0* | 7.3* | 1.7* | 10.8* | 5.9* | 1.6 | 9.3* | 12.3* | 0.8
c1csc(-c2nnc(-c3ccc(N4CCOCC4)cc3)o2)c1 | 5.1* | -0.9 | 15.2* | 5.8* | 0.8 | 14.2* | 6.2* | . | . | 18.9* | 0.8
COC(=O)c1cc2c(c3c4cc(F)ccc4n(S(=O)(=O)c4ccc(C)cc4)c13)C(=O)N(Cc1ccccc1OC)C2 | -0.1 | . | -0.6 | -0.2 | -0.1 | . | . | . | . | . | .
NC(=O)c1ccccc1OCC(=O)Nc1ccc(Cl)c(Cl)c1 | 6.9* | 5.8* | 18.1* | 10.5* | 2.2* | 20.6* | 8.9* | 1.8 | 10.8* | . | .
Oc1ccc(N=Nc2n[nH]c(-c3ccccc3)n2)cc1 | 7.1* | 0.1 | 14.6* | 5.5 | 0.8 | 14.9* | 9.2* | . | . | 17.3* | 0.8
CCOC(=O)c1sc2nc3c(cc2c1N)COC(C)(CC)C3 (stereo not drawn) | 4.8* | 1.6 | 13.6* | 9.3* | 0.4 | 13.6* | 6.0* | 1.6 | 6.1* | 18.4* | 0.9
COC(=O)c1ccc2c(C3(c4c[nH]c5ccccc45)CCN(C(=O)OC(C)(C)C)CC3)c[nH]c2c1 | -2.0 | . | 9.2 | 3.8 | 0.2 | . | . | . | . | . | .
COc1ccc(C2CC(c3ccc4ccccc4c3)=NN2C(=O)COC(=O)C2CCC(=O)N2)cc1 (stereo not drawn) | 6.7* | 2.1 | 15.4* | 10.4* | 1.2* | 14.6* | 6.5* | 1.5 | 6.0* | 19.5* | 0.8
O=c1c2cccc3c2c(nn1CN1CCOCC1)-c1ccccc1-3 | . | 2.2 | . | . | . | . | . | . | . | . | .
COc1ccc2c(c1)[C@@]1(OCCC=C[C@H]1C)C(=O)N2CC1CC1 | -0.4 | . | -2.0 | 0.4 | -1.1 | . | . | . | . | . | .
CN(C)c1cccc(/C=C2\CC3(OC(=O)c4cccc(F)c4)CCCN2C3)c1 (stereo not drawn) | 0.6 | . | -1.0 | 0.2 | -0.5 | . | . | . | . | . | .
COc1ccc(-c2nnn3c2Cn2c4ccccc4c(=O)n2[C@@H](C(C)C)C3)cc1 | -1.9 | . | -3.1 | -2.7 | -0.1 | . | . | . | . | . | .
NCc1ccc(OCCCN2CCC(C(O)(C3=CCCC3)c3ccccc3)CC2)cc1 (stereo not drawn) | 1.1 | . | -1.6 | -0.2 | 0.1 | . | . | . | . | . | .
CCOC(=O)c1c(N)sc(C(=O)Nc2ccccc2F)c1C | 9.3* | 4.4* | 19.4* | 6.7* | 0.8 | 14.1* | 7.1* | 1.7 | 8.5* | 18.6* | 1.0
CCOC(=O)c1c(C)[nH]c(C(=O)OCC(=O)c2ccccc2)c1C | 12.6* | 2.1 | 14.1* | 7.4* | 0.3 | 9.8* | 4.9* | 1.1 | 5.3 | 17.4* | 0.9
CN1C(=O)[C@H]2[C@@H](c3ccc(C(F)(F)F)cc3)N[C@]3(CCCN(Cc4ccco4)C3=O)[C@H]2C1=O | 0.8 | -0.3 | -1.8 | -0.8 | -0.5 | . | . | . | . | . | .
O=C(CSc1nnc(-c2ccccc2)n1Cc1ccccc1)N1CCOCC1 | -0.1 | -0.7 | 1.4 | -0.2 | -0.3 | . | . | . | . | . | .
COc1ccccc1Cc1c(-c2ccccc2)nc2ccc(C)cn12 | 5.2* | . | 16.9* | 3.8 | 0.4 | 1.5 | 4.3* | . | . | 8.0 | 0.4
SMILES | DAX1 inh-1 | DAX1 inh-2 | hgDAF12 agonist | hcDAF-12 act | ssDAF-12 act | DAX1 inh confirm | SF1 mutant ctr | LXR ag | hcDAF12 conf | hgDAF12 conf | LXR ag 2
O=c1[nH]c(-c2cccnc2)nc2sc(-c3ccccc3)cc12 | 0.6 | 2.9 | 5.0 | -0.7 | -1.7 | . | . | . | . | . | .
Cc1cccc(-n2ncc3c(N4CCCC4)ncnc32)c1 | 7.4* | -1.5 | 17.6* | 5.3 | 0.7 | 15.6* | 6.9* | . | . | 15.7* | 0.9
O=C(Nc1ccccc1)c1ccc(-c2ccccc2)s1 | 5.4* | 4.2 | 14.2* | 2.1 | 0.7 | 12.1* | 8.5* | . | . | 16.8* | 0.5
COc1ccccc1Cc1c(-c2ccc(C)cc2)nc2ccc(C)cn12 | 4.9* | . | 13.6* | 1.4 | 0.0 | 7.0* | 5.1* | . | . | 10.3 | 0.5
COc1cc(CC(=O)Nc2ccc3nc(SC)sc3c2)cc(OC)c1OC | -0.6 | 0.0 | 0.0 | -0.4 | -1.8 | . | . | . | . | . | .
O=C(COc1cc(F)ccc1[N+](=O)[O-])Nc1ccc2c(c1)OCO2 | -1.1 | 0.4 | 1.9 | -0.3 | -0.7 | . | . | . | . | . | .
Cc1ccc(C(=O)Nc2ccc3nccnc3c2)cc1 | 5.3* | -2.1 | 13.4* | 9.0* | 0.6 | 16.6* | 8.3* | 1.8 | 7.7* | 16.1* | 1.3
O=C(O)c1cccc(N/N=C/c2cccs2)c1 | 7.2* | -4.7 | 17.2* | 13.3* | 1.5* | 13.6* | 6.3* | 2.1 | 17.2* | . | .
OC[C@H]1O[C@@H](c2nc3ccc(-c4nc(-c5cccs5)no4)cc3[nH]2)C[C@@H]1O | 4.8* | . | 15.1* | 6.1* | 0.9 | 10.5* | 8.7* | . | . | 15.9* | 0.7
c1ccc(-c2nc(-c3nccc4ccccc34)oc2-c2ccccc2)cc1 | 4.8* | 5.0* | 18.0* | 15.3* | 3.0* | 4.8* | 2.1 | 0.7 | 5.7* | 18.8* | 0.7
C[C@H]1C(c2ccccc2F)O[C@]2(C[C@H](O)c3c(ccc4ccccc34)O2)C[C@@H]1O (stereo partly drawn) | -1.9 | . | 2.4 | 3.7 | -0.3 | . | . | . | . | . | .
CCCNC(=O)c1csc(Nc2cccc3ccccc23)n1 | -0.1 | -1.8 | 0.7 | 1.4 | -1.4 | . | . | . | . | . | .
